The source made the active and inactive calls. Unless noted, the rule behind the calls is not given here.
Legend:
[1] = A549 cell viability effects, profiling panel, calcein-AM fluorescence, 48 h, basal (AID 1162); conditions: higher = more signal; note: test concentration not given here
[2] = adipocyte viability effects, profiling panel, cell-based, 3T3-L1 adipocytes, calcein-AM fluorescence, 48 h, basal (AID 1163); conditions: 3T3-L1 adipocytes viability, higher = more signal; note: test concentration not given here
[3] = HepG2 cell viability effects, profiling panel, calcein-AM fluorescence, 48 h, basal (AID 1164); conditions: higher = more signal; note: test concentration not given here
[4] = MM1S cell viability effects, profiling panel, calcein-AM fluorescence, 48 h, basal (AID 1165); conditions: higher = more signal;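 note: viability of MM1S multiple myeloma cells under basal unstimulated conditions; test concentration not given here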
[5] = basal RPMI8226 viability, no added stimulus, profiling panel, cell-based, calcein-AM fluorescence, 48 h, PK04 Diversity Set (AID 1166); conditions: RPMI8226 myeloma viability, higher = more signal;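 note: cells grown under basal conditions without added stimulus; test concentration not given here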
[6] = basal HepG2 mitochondrial membrane potential changes, profiling panel, cell-based, JC-1 fluorescence, 24 h, 100 nL compound (AID 1167); conditions: higher = more signal; note: test concentration not given here
[7] = basal 3T3-L1 adipocyte mitochondrial potential changes, profiling panel, cell-based, JC-1 fluorescence, 3T3-L1 adipocytes, 24 h, 100 nL compound (AID 1168); conditions: JC-1 mitochondrial fluorescence, higher = more signal, called active from +8 up or from −8 down; note: test concentration not given here
[8] = basal RPMI8226 mitochondrial membrane potential changes, profiling panel, cell-based, JC-1 fluorescence, 24 h, 100 nL compound (AID 1169); conditions: RPMI8226 myeloma, JC-1 mitochondrial potential fluorescence, higher = more signal; note: test concentration not given here
[9] = basal MM1S mitochondrial membrane potential changes, profiling panel, cell-based, JC-1 fluorescence, 24 h, 100 nL compound (AID 1170); conditions: higher = more signal; note: test concentration not given here
[10] = A549 lung cancer cell viability effects, profiling panel, resazurin fluorescence, 24 h, PK04 Diversity Set (AID 1171); conditions: higher = more signal, called active from +8 up or from −8 down; note: test concentration not given here
[11] = HepG2 liver cancer cell viability effects, profiling panel, resazurin fluorescence, 24 h, PK04 Diversity Set (AID 1172); conditions: higher = more signal; note: test concentration not given here
[12] = basal S. cerevisiae growth modulation, no modifier, primary screen, OD600, strain BY4716, 24 h, basal condition (AID 1173); conditions: OD600, 24 h, higher = more signal, called active from +8 up or from −8 down
[13] = MM1S myeloma cell viability, profiling panel, resazurin fluorescence, basal, 24 h, PK04 Diversity Set (AID 1174); conditions: higher = more signal, called active from +8 up or from −8 down;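 note: MM1S multiple myeloma cell line; test concentration not given here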
[14] = molecular target: Dihydroorotate dehydrogenase (quinone), mitochondrial (Plasmodium falciparum (isolate 3D7)) (UniProt Q08210); experiment: PfDHODH enzyme inhibitors, primary screen, biochemical, C-terminal His tag, absorbance 600 nm (AID 1175); conditions: DCIP absorbance 600 nm, higher = more signal, called active from +8 up or from −8 down;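 note: recombinant parasite enzyme with a five histidine tag at its C terminus; test concentration not given here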
[15] = P. aeruginosa biofilm formation inhibitors, primary screen, strain PAO1, LB-PBS medium, absorbance 600 nm (AID 1176); note: test concentration not given here; conditions: P. aeruginosa PAO1 growth/biofilm, A600, 12 h; higher = more signal
[16] = S. cerevisiae RM11-1a growth modifiers, primary screen, strain RM11-1a, OD600, basal, 24 h (AID 1177); conditions: OD600, 24 h, higher = more signal, called active from +8 up or from −8 down;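 note: cultures grown under basal conditions with no added stressor; test concentration not given here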
[17] = E. coli acrAB mutant growth effects, primary screen, E. coli filamentation inducers, strain DRC39, OD650, 24 h (AID 1178); conditions: higher = more signal, called active from +8 up or from −8 down;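 note: growth measured as culture turbidity by optical density at 650 nm; test concentration not given here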
[18] = E. coli acrAB mutant growth effects, primary screen, E. coli filamentation inducers, strain DRC39, OD650, 48 h (AID 1179);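 note: screen aims at cell division blockers that make cells filament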; conditions: E. coli DRC39 delta-acrAB growth, higher = more signal, called active from +8 up or from −8 down
[19] = RPMI8226 myeloma cell viability, profiling panel, resazurin fluorescence, basal, 24 h, PK04 Diversity Set (AID 1180); conditions: higher = more signal;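 note: RPMI8826 multiple myeloma cell line at 5000 cells per well; test concentration not given here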
[20] = molecular target: E3 ubiquitin-protein ligase XIAP (Homo sapiens) (UniProt P98170); experiment: XIAP binders, primary screen, biophysical, small-molecule microarray, fluorescence 635 nm (AID 1181); conditions: small-molecule microarray binding, higher = more signal;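 note: score merges 667 nm emission and signal to noise over triplicate slides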
E3 ubiquitin-protein ligase XIAP (Homo sapiens), sequence (P98170 whole entry, looked up): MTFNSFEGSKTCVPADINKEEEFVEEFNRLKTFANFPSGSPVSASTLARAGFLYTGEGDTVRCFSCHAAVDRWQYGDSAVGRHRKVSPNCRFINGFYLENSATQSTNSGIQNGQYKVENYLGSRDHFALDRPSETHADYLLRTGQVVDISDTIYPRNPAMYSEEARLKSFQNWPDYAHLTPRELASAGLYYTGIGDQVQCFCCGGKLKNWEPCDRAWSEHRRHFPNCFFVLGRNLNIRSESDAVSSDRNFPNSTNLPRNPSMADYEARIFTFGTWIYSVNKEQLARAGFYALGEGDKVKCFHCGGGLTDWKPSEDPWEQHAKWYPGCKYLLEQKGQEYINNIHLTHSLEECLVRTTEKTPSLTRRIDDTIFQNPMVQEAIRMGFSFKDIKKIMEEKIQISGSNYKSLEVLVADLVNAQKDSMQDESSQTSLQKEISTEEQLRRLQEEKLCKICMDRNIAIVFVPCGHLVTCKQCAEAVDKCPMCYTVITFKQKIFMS

Dihydroorotate dehydrogenase (quinone), mitochondrial (Plasmodium falciparum (isolate 3D7)), sequence (Q08210 whole entry, looked up): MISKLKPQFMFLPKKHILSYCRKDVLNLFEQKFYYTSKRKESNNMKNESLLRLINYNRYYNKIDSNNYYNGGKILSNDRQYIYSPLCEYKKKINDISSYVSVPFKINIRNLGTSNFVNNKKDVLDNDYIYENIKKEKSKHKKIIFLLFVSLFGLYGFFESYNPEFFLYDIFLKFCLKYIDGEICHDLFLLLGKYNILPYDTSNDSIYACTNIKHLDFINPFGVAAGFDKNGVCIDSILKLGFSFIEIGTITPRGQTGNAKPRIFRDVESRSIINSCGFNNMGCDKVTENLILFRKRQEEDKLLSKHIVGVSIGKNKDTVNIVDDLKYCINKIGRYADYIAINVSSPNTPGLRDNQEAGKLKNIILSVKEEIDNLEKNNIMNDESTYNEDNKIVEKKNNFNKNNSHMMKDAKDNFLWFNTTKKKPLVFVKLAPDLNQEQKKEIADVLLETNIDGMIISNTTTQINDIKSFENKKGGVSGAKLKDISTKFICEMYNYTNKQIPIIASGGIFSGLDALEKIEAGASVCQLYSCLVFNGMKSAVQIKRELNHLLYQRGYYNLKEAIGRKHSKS

| Structure (SMILES) | z-score [1] | z-score [2] | z-score [3] | z-score [4] | z-score [5] | z-score [6] | z-score [7] | z-score [8] | z-score [9] | z-score [10] | z-score [11] | z-score [12] | z-score [13] | composite z-score [14] | z-score [15] | z-score [16] | z-score [17] | z-score [18] | z-score [19] | composite z-score [20] |
| --- | --- | --- | --- | --- | --- | --- | --- | --- | --- | --- | --- | --- | --- | --- | --- | --- | --- | --- | --- | --- |
| CCOC(=O)C1=CC[C@@H](c2ccccc2)N(S(=O)(=O)c2ccc(C)cc2)[C@H]1c1cccc(OC)c1 | -0.716 | -1.41 | -0.0906 | -0.247 | -0.907 | 2.94 | -0.293 (inactive) | 0.505 | -1.35 | 0.776 (inactive) | 0.0088 | 2.25 (inactive) | -0.387 (inactive) | -0.777 (inactive) | 0.325 (inactive) | 1.21 (inactive) | -0.577 (inactive) | 0.244 (inactive) | -1.22 | -0.022 |
| COc1cc2c(cc1OC)CN(C(=O)[C@@H]1[C@H]3C(=O)O[C@H](c4ccccc4)[C@H](c4ccccc4)N3[C@H](c3ccc(O)cc3)[C@@]13C(=O)Nc1ccc(C#CCCO)cc13)CC2 | -0.446 | -0.423 | -0.314 | -0.0118 | 0.191 | -2.29 | 0.0304 (inactive) | -0.294 | -0.492 | 0.156 (inactive) | 0.0462 | 1.03 (inactive) | -1.22 (inactive) | 0.838 (inactive) | 1.2 (inactive) | 1.66 (inactive) | 0.437 (inactive) | 0.258 (inactive) | -0.657 | -0.269 |
| CCCC=C(CCC)[C@@H](NS(=O)(=O)c1cccc2cccnc12)c1ccc(-c2ccccc2)cc1 | -0.97 | -0.411 | -0.615 | -1.95 | -4.54 | -3.54 | -0.0229 (inactive) | -0.361 | -0.844 | 0.864 (inactive) | 1.15 | 0.928 (inactive) | 1.02 (inactive) | -0.0926 (inactive) | -0.787 (inactive) | 0.52 (inactive) | -0.24 (inactive) | -0.342 (inactive) | 1.27 | 0.072 |
| C=C(CCCC)C(=O)CC[C@H](OC(C)=O)c1ccc(OCCO)cc1 | 0.95 | 3.04 | -0.0781 | -2.86 | -3.54 | 0.764 | -0.387 (inactive) | -0.248 | -1.39 | 0.697 (inactive) | 0.574 | -3.3 (inactive) | -0.464 (inactive) | -0.788 (inactive) | 0.0022 (inactive) | -2.33 (inactive) | -0.0158 (inactive) | 0.539 (inactive) | -0.939 | 0.648 |
| [N-]=[N+]=NCc1ccccc1[C@@H]1OC(c2ccc(OCCCO)cc2)=N[C@]1(Cc1ccccc1N=[N+]=[N-])C(=O)NCCN1CCOCC1 | 0.0239 | 0.727 | 0.695 | -1.17 | -1.09 | 0.988 | 0.564 (inactive) | -0.96 | -0.212 | 0.162 (inactive) | -0.591 | -2.33 (inactive) | 0.0903 (inactive) | -0.549 (inactive) | 0.385 (inactive) | -0.186 (inactive) | 0.191 (inactive) | -0.215 (inactive) | -0.846 | -0.0826 |
| CN1C(=O)[C@@H]2[C@@H](CC(COc3ccccc3)=C([C@H](O)CCc3ccccc3)[C@@H]2CO)C1=O | 1.9 | -0.13 | 0.943 | 0.445 | -0.388 | 0.397 | 0.813 (inactive) | -0.274 | 0.472 | -0.123 (inactive) | 0.358 | -3.31 (inactive) | 0.0223 (inactive) | -0.171 (inactive) | -0.104 (inactive) | -0.136 (inactive) | 2.19 (inactive) | 1.17 (inactive) | 0.685 | 0.0178 |
| C=CCC(OC(C)=O)[C@@H]1[C@@H](N(Cc2cc3ccccc3o2)C(=O)c2ccc(-c3ccccc3)cc2)c2cc(OCCCO)ccc2N1C(=O)Cc1ccc(OC)cc1 (stereo not given in full) | 0.315 | 0.443 | 1.04 | 0.0213 | -0.226 | 1.23 | -0.76 (inactive) | 0.738 | 0.239 | 0.0443 (inactive) | -0.716 | 1.4 (inactive) | -0.133 (inactive) | 0.0211 (inactive) | 0.0672 (inactive) | 0.708 (inactive) | -0.384 (inactive) | -0.541 (inactive) | -0.209 | -0.0414 |
| C=C(CCCC)/C(=C/C[C@H](OC(C)=O)c1ccc(OCCO)cc1)c1cc(C(=O)OC)ccc1OC | 0.899 | 1.18 | 1.74 | -2.88 | -1.83 | 2.2 | 0.151 (inactive) | -0.864 | -0.957 | 1.09 (inactive) | 0.757 | -1.06 (inactive) | -0.0396 (inactive) | -0.793 (inactive) | 0.825 (inactive) | -0.0587 (inactive) | 0.487 (inactive) | 0.371 (inactive) | 0.621 | 0.0977 |
| C=C(C)C1CCC(C(O)C2C=CC3C(=O)N(C)C(=O)C3N2Nc2cc(OC)c(OC)c(OC)c2)CC1 (stereo not given) | -1.13 | -1 | -0.273 | -0.989 | -0.0317 | -0.648 | -0.696 (inactive) | -0.354 | -0.549 | -0.404 (inactive) | -1.15 | 0.552 (inactive) | -0.901 (inactive) | -0.896 (inactive) | 0.971 (inactive) | 0.065 (inactive) | -0.274 (inactive) | -0.379 (inactive) | -1.27 | 0.153 |
| CC(C)C(CO)N1C(=O)[C@@H]2[C@H]3C(=O)OCC=C[C@H]3OC23C=CCN(C(C)(C)C)C(=O)[C@@H]13 (stereo not given in full) | -0.234 | -0.783 | -0.543 | 0.583 | -0.251 | -1.16 | -0.0819 (inactive) | 0.185 | 0.264 | -0.166 (inactive) | -0.341 | 0.542 (inactive) | -0.763 (inactive) | 0.648 (inactive) | 0.137 (inactive) | 1.18 (inactive) | -0.804 (inactive) | -0.854 (inactive) | -0.941 | -0.156 |
| [N-]=[N+]=Nc1ccccc1C[C@]1(C(=O)O)N=C(c2ccc(OCCCO)cc2)O[C@H]1c1ccccc1 | 0.855 | -0.221 | 1.28 | 0.565 | 0.272 | -0.924 | -0.297 (inactive) | -0.954 | -0.547 | -0.605 (inactive) | -0.0033 | -1.77 (inactive) | -1.1 (inactive) | 0.502 (inactive) | 0.258 (inactive) | -0.1 (inactive) | -0.115 (inactive) | -0.0225 (inactive) | -0.954 | -0.0562 |
| C=C[C@@H](OC)[C@H](OC(=O)Nc1ccc(OC)cc1)c1ccc(OC)c(O)c1 | -0.464 | 0.605 | -0.192 | -0.0794 | 1.05 | -0.733 | 0.141 (inactive) | 0.616 | 0.454 | 0.376 (inactive) | 0.358 | -1.19 (inactive) | -0.143 (inactive) | -0.0589 (inactive) | 0.295 (inactive) | 0.445 (inactive) | 0.724 (inactive) | 0.367 (inactive) | 0.185 | 0.431 |
| CC(=O)N1CC(C(O)C2C=CC3C(=O)NC(=O)C3N2Nc2ccc(Cl)cc2Cl)c2ccccc21 (stereo not given) | 1.08 | -0.753 | 0.46 | -0.452 | 0.0876 | -1.29 | -0.229 (inactive) | -0.212 | 0.644 | -0.554 (inactive) | -1.59 | -2.62 (inactive) | -0.731 (inactive) | 0.905 (inactive) | 1.28 (inactive) | 1.82 (inactive) | -0.306 (inactive) | -0.547 (inactive) | -0.94 | 0.277 |
| COC(=O)[C@@]1(Cc2ccc(OC)cc2)[C@H]2c3cc(C(=O)N4CCCC4)n(Cc4cc(C)n(C)n4)c3C[C@H]2CN1C(=O)c1ccccc1 | -0.0671 | -0.471 | 0.851 | 0.559 | 0.192 | 3.05 | 0.00691 (inactive) | -0.475 | -1.37 | 0.0924 (inactive) | -0.646 | 1.1 (inactive) | -2.09 (inactive) | -0.77 (inactive) | -0.222 (inactive) | 0.472 (inactive) | -0.145 (inactive) | 0.342 (inactive) | -2.11 | -0.02 |
| COCC(=C=CC[C@@H](O)c1cccc(OCCO)c1)CCO | 0.611 | 0.314 | 0.356 | 0.55 | -0.0681 | 0.00786 | 0.176 (inactive) | 1.15 | -0.447 | 0.0444 (inactive) | -0.161 | -0.773 (inactive) | -0.0845 (inactive) | -2.07 (inactive) | -0.59 (inactive) | -0.357 (inactive) | 0.583 (inactive) | 0.464 (inactive) | -0.0794 | -0.241 |
| O=C1C2C=CC(C(O)c3cc(C(F)(F)F)cc(C(F)(F)F)c3)N(Nc3ccccc3F)C2C(=O)N1c1ccccc1 (stereo not given) | -1.28 | -0.599 | -3.36 | -3.6 | -4.08 | -3.93 | 0.0394 (inactive) | -1.11 | -0.964 | -0.648 (inactive) | -2.18 | -1.47 (inactive) | -1.09 (inactive) | -0.232 (inactive) | 1.11 (inactive) | 0.332 (inactive) | -2.31 (inactive) | -0.711 (inactive) | -3.04 | 0.0264 |

From PubChem BioAssay
